Measurements taken from the supplement of paper PMC6897291.
Where a name gives a salt, the structure may show the parent alone.

Tested on: U-2932
Assay: growth inhibition by drug plus 177Lu-lilotomab satetraxetan (1 - RLU/untreated control) (fraction); higher = stronger inhibition
Conditions: 1000 nM; time (day): 5; 177Lu-lilotomab satetraxetan 1 ug/ml
How it was run: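 Plates pre-printed with the Selleck Cambridge Cancer Compound library at 10/100 nM (RIVA) or 10/1,000 nM (U-2932) received 3,000 cells/well. These cells had been washed after 18 h untreated or with a radiolabelled anti-CD37 antibody conjugate (~600 MBq/mg; 0.5 µg/ml RIVA, 1 µg/ml U-2932). Growth inhibition was obtained from RealTime-Glo luminescence in relation to untreated no-drug wells. Each daily read from day 3, taken after 1 h at 37°C, was converted as 1 − RLU/mean of 48 such wells per plate.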

| SMILES | growth inhibition by drug plus 177Lu-lilotomab satetraxetan |
| --- | --- |
| CNCc1ccc(-c2[nH]c3cc(F)cc4c3c2CCNC4=O)cc1 | 0.124 |
| O=C(O)c1ccc(-c2c[nH]c3ncc(-c4ccccc4)cc23)cc1C1CCCC1 | 0.227 |
| CC(=O)c1c(C)c2cnc(Nc3ccc(N4CCNCC4)cn3)nc2n(C2CCCC2)c1=O | -0.0131 |
| CCN(CC)CCCCNc1ncc2cc(-c3cc(OC)cc(OC)c3)c(NC(=O)NC(C)(C)C)nc2n1 | -0.0251 |
| CCC(C)(C)C(=O)O[C@H]1C[C@@H](C)C=C2C=C[C@H](C)[C@H](CC[C@@H]3C[C@@H](O)CC(=O)O3)[C@H]21 [Simvastatin (Zocor)] | -0.0188 |
| CC[C@H](Nc1ncnc2[nH]cnc12)c1nc2cccc(F)c2c(=O)n1-c1ccccc1 | 0.217 |
| CC(C=CC(=O)NO)=CC(C)C(=O)c1ccc(N(C)C)cc1 (stereo unspecified) [Trichostatin A (TSA)] | 0.984 |
| COc1ccc2c3n(c(=NC(=O)c4cccnc4)nc2c1OC)CCN3 | 0.166 |
| NC(=O)c1ccc(-c2nc(-c3ccccn3)c(-c3ccc4c(c3)OCO4)[nH]2)cc1 | 0.125 |
| CNC(=O)c1cc(Oc2ccc(NC(=O)Nc3ccc(Cl)c(C(F)(F)F)c3)c(F)c2)ccn1 [Regorafenib (BAY 73-4506)] | 0.39 |
| Cc1cnc(Nc2ccc(OCCN3CCCC3)cc2)nc1Nc1cccc(S(=O)(=O)NC(C)(C)C)c1 | 0.0513 |
| CCOc1ccc(Nc2nc(-c3c(C)nc4ccccn34)cs2)cc1 | 0.983 |
| CC(C)C[C@H](NC(=O)[C@H](Cc1ccccc1)NC(=O)c1cnccn1)B(O)O [Bortezomib (Velcade)] | 0.986 |
| O=C1CN2Cc3c(ccc(Cl)c3Cl)N=C2N1 [Anagrelide] | 0.178 |
| Cc1cc(Nc2cc(N3CCN(C)CC3)nc(/C=C/c3ccccc3)n2)n[nH]1 | 0.0776 |
| CCc1cc(Nc2nccc(-c3c(-c4ccc(OC)c(C(=O)Nc5c(F)cccc5F)c4)nc4ccccn34)n2)c(OC)cc1N1CCC(N2CCN(S(C)(=O)=O)CC2)CC1 | 0.00224 |
| O=C1CN2Cc3c(ccc(Cl)c3Cl)N=C2N1 [Anagrelide hydrochloride] | 0.102 |
| O=C(NCCCNc1nc(Nc2cccc(NC(=O)N3CCCC3)c2)ncc1I)c1cccs1 | 0.491 |
| CCC[C@H](NC(=O)/C(C#N)=C/c1cccc(Br)n1)c1ccccc1 | 0.115 |

| SMILES | growth inhibition by drug plus 177Lu-lilotomab satetraxetan |
| --- | --- |
| COc1cc2nc(N3CCCN(C)CC3)nc(NC3CCN(Cc4ccccc4)CC3)c2cc1OC | 0.267 |
| C#Cc1cccc(Nc2ncnc3cc(OCCOC)c(OCCOC)cc23)c1 [Erlotinib HCl] | 0.691 |
| CN(C)c1ccccc1CN1CCCN(Cc2ccccc2N(C)C)C1c1ccncc1 | -0.031 |
| COc1cc2c(NC3CCN(C)CC3)nc(N3CCCN(C)CC3)nc2cc1OCCCN(C)C | 0.00791 |
| COc1ccc(COc2cc3oc(=O)c4cc(C(C)O)ccc4c3cc2OC)cc1 (stereo unspecified) [Palomid 529] | 0.013 |
| CO[C@@H](C(=O)N1Cc2[nH]nc(NC(=O)c3ccc(N4CCN(C)CC4)cc3)c2C1)c1ccccc1 | 0.53 |
| Cn1cc(C2=C(c3ccc(Cl)cc3Cl)C(=O)NC2=O)c2ccccc21 | 0.059 |
| CCc1ccc(CCOc2ccc(CC3SC(=O)NC3=O)cc2)nc1 (stereo unspecified) [Pioglitazone (Actos)] | 0.0194 |
| O=C(O)C1(C(=O)O)CCC1.[NH2-].[NH2-].[Pt+2] [Carboplatin] | 0.0793 |
| CS(=O)(=O)c1ccc(C(=O)Nc2ccc(Cl)c(-c3ccccn3)c2)c(Cl)c1 [Vismodegib (GDC-0449)] | 0.194 |
| OCCn1cc(-c2ccc3c(c2)CC/C3=N\O)c(-c2ccncc2)n1 | -0.0101 |
| CC[C@@H]1C(=O)N(C)c2cnc(Nc3ccc(C(=O)NC4CCN(C)CC4)cc3OC)nc2N1C1CCCC1 | 0.97 |
| CC[C@]1(O)C[C@H]2CN(CCc3c([nH]c4ccccc34)[C@@](C(=O)OC)(c3cc4c(cc3OC)N(C=O)[C@H]3[C@@](O)(C(=O)OC)[C@H](OC(C)=O)[C@]5(CC)C=CCN6CC[C@]43[C@@H]65)C2)C1 [Vincristine] | 0.983 |
| CC(C)(C)c1ccc(S(=O)(=O)/C=C/C#N)cc1 | 0.534 |
| Cc1cn(-c2cc(NC(=O)c3ccc(C)c(Nc4nccc(-c5cccnc5)n4)c3)cc(C(F)(F)F)c2)cn1 [Nilotinib (AMN-107)] | -0.0875 |
| CC(C)(C#N)c1cc(Cn2cncn2)cc(C(C)(C)C#N)c1 [Anastrozole] | -0.0136 |
| C=CCn1c(=O)c2cnc(Nc3ccc(N4CCN(C)CC4)cc3)nc2n1-c1cccc(C(C)(C)O)n1 | 0.954 |
| Cn1cnc(N)c2ncnc1-2 [3-Methyladenine] | 0.0974 |
| CCc1c2c(nc3ccc(OC(=O)N4CCC(N5CCCCC5)CC4)cc13)-c1cc3c(c(=O)n1C2)COC(=O)[C@]3(O)CC [Irinotecan HCl Trihydrate (Campto)] | 0.965 |

Same assay, conditions: 1000 nM; time (day): 6; 177Lu-lilotomab satetraxetan 1 ug/ml

| SMILES | growth inhibition by drug plus 177Lu-lilotomab satetraxetan |
| --- | --- |
| CNCc1ccc(-c2[nH]c3cc(F)cc4c3c2CCNC4=O)cc1 | 0.238 |
| O=C(O)c1ccc(-c2c[nH]c3ncc(-c4ccccc4)cc23)cc1C1CCCC1 | 0.339 |
| CC(=O)c1c(C)c2cnc(Nc3ccc(N4CCNCC4)cn3)nc2n(C2CCCC2)c1=O | -0.0632 |
| CCN(CC)CCCCNc1ncc2cc(-c3cc(OC)cc(OC)c3)c(NC(=O)NC(C)(C)C)nc2n1 | 0.158 |
| CCC(C)(C)C(=O)O[C@H]1C[C@@H](C)C=C2C=C[C@H](C)[C@H](CC[C@@H]3C[C@@H](O)CC(=O)O3)[C@H]21 [Simvastatin (Zocor)] | 0.0898 |
| CC[C@H](Nc1ncnc2[nH]cnc12)c1nc2cccc(F)c2c(=O)n1-c1ccccc1 | 0.234 |
| CC(C=CC(=O)NO)=CC(C)C(=O)c1ccc(N(C)C)cc1 (stereo unspecified) [Trichostatin A (TSA)] | 0.984 |
| COc1ccc2c3n(c(=NC(=O)c4cccnc4)nc2c1OC)CCN3 | 0.278 |
| NC(=O)c1ccc(-c2nc(-c3ccccn3)c(-c3ccc4c(c3)OCO4)[nH]2)cc1 | 0.211 |
| CNC(=O)c1cc(Oc2ccc(NC(=O)Nc3ccc(Cl)c(C(F)(F)F)c3)c(F)c2)ccn1 [Regorafenib (BAY 73-4506)] | 0.48 |
| Cc1cnc(Nc2ccc(OCCN3CCCC3)cc2)nc1Nc1cccc(S(=O)(=O)NC(C)(C)C)c1 | 0.0765 |
| CCOc1ccc(Nc2nc(-c3c(C)nc4ccccn34)cs2)cc1 | 0.987 |
| CC(C)C[C@H](NC(=O)[C@H](Cc1ccccc1)NC(=O)c1cnccn1)B(O)O [Bortezomib (Velcade)] | 0.988 |
| O=C1CN2Cc3c(ccc(Cl)c3Cl)N=C2N1 [Anagrelide] | 0.243 |
| Cc1cc(Nc2cc(N3CCN(C)CC3)nc(/C=C/c3ccccc3)n2)n[nH]1 | 0.323 |
| CCc1cc(Nc2nccc(-c3c(-c4ccc(OC)c(C(=O)Nc5c(F)cccc5F)c4)nc4ccccn34)n2)c(OC)cc1N1CCC(N2CCN(S(C)(=O)=O)CC2)CC1 | -0.0976 |
| O=C1CN2Cc3c(ccc(Cl)c3Cl)N=C2N1 [Anagrelide hydrochloride] | 0.224 |
| O=C(NCCCNc1nc(Nc2cccc(NC(=O)N3CCCC3)c2)ncc1I)c1cccs1 | 0.618 |
| CCC[C@H](NC(=O)/C(C#N)=C/c1cccc(Br)n1)c1ccccc1 | 0.183 |

| SMILES | growth inhibition by drug plus 177Lu-lilotomab satetraxetan |
| --- | --- |
| COc1cc2nc(N3CCCN(C)CC3)nc(NC3CCN(Cc4ccccc4)CC3)c2cc1OC | 0.319 |
| C#Cc1cccc(Nc2ncnc3cc(OCCOC)c(OCCOC)cc23)c1 [Erlotinib HCl] | 0.685 |
| CN(C)c1ccccc1CN1CCCN(Cc2ccccc2N(C)C)C1c1ccncc1 | -0.0122 |
| COc1cc2c(NC3CCN(C)CC3)nc(N3CCCN(C)CC3)nc2cc1OCCCN(C)C | 0.0785 |
| COc1ccc(COc2cc3oc(=O)c4cc(C(C)O)ccc4c3cc2OC)cc1 (stereo unspecified) [Palomid 529] | 0.0753 |
| CO[C@@H](C(=O)N1Cc2[nH]nc(NC(=O)c3ccc(N4CCN(C)CC4)cc3)c2C1)c1ccccc1 | 0.634 |
| Cn1cc(C2=C(c3ccc(Cl)cc3Cl)C(=O)NC2=O)c2ccccc21 | 0.146 |
| CCc1ccc(CCOc2ccc(CC3SC(=O)NC3=O)cc2)nc1 (stereo unspecified) [Pioglitazone (Actos)] | 0.192 |
| O=C(O)C1(C(=O)O)CCC1.[NH2-].[NH2-].[Pt+2] [Carboplatin] | 0.221 |
| CS(=O)(=O)c1ccc(C(=O)Nc2ccc(Cl)c(-c3ccccn3)c2)c(Cl)c1 [Vismodegib (GDC-0449)] | 0.297 |
| OCCn1cc(-c2ccc3c(c2)CC/C3=N\O)c(-c2ccncc2)n1 | 0.0758 |
| CC[C@@H]1C(=O)N(C)c2cnc(Nc3ccc(C(=O)NC4CCN(C)CC4)cc3OC)nc2N1C1CCCC1 | 0.982 |
| CC[C@]1(O)C[C@H]2CN(CCc3c([nH]c4ccccc34)[C@@](C(=O)OC)(c3cc4c(cc3OC)N(C=O)[C@H]3[C@@](O)(C(=O)OC)[C@H](OC(C)=O)[C@]5(CC)C=CCN6CC[C@]43[C@@H]65)C2)C1 [Vincristine] | 0.988 |
| CC(C)(C)c1ccc(S(=O)(=O)/C=C/C#N)cc1 | 0.533 |
| Cc1cn(-c2cc(NC(=O)c3ccc(C)c(Nc4nccc(-c5cccnc5)n4)c3)cc(C(F)(F)F)c2)cn1 [Nilotinib (AMN-107)] | -0.155 |
| CC(C)(C#N)c1cc(Cn2cncn2)cc(C(C)(C)C#N)c1 [Anastrozole] | -0.0141 |
| C=CCn1c(=O)c2cnc(Nc3ccc(N4CCN(C)CC4)cc3)nc2n1-c1cccc(C(C)(C)O)n1 | 0.971 |
| Cn1cnc(N)c2ncnc1-2 [3-Methyladenine] | 0.207 |
| CCc1c2c(nc3ccc(OC(=O)N4CCC(N5CCCCC5)CC4)cc13)-c1cc3c(c(=O)n1C2)COC(=O)[C@]3(O)CC [Irinotecan HCl Trihydrate (Campto)] | 0.98 |
